Compounds with a hit are over-represented: about 1.5% of the library has one in this group of screens.
Epigenetic derep = regulators of epigenetic silencing causing reporter derepression in mouse cells | hit rate 0.2% among 280,000 | murine LDR cells, GFP reporter derepression, 30 h | AID 1865 | Potency, µM (series often up to 53.9 µM), for inactives: top-dose GFP activation, most hits filed as activators; also: % of control where 0% means no effect; nearly all actives have a fitted effect of over 60% in size
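Murine LDR cells carrying a silenced, genomically integrated CMV-driven GFP reporter were exposed to compound for 30 hours at 37 C. After PBS washes, GFP-positive cells (20–120 um objects) were counted by laser-scanning microplate cytometry.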
LMNA splice mod = changes lamin A minigene splicing in HeLa cells; HeLa LMNA splicing GFP/RFP minigene ratio, 48 h; Potency, µM (highest dose often 46.1 µM), for inactives: at the top dose ratio change, negative = inhibition, actives largely listed as inhibitors; hit rate 0.01% among 200,000; AID 1487; active = well fitted inhibition curve with a large enough effect in the signal ratio, with a control signal flat, not every such curve was filed as active; inconclusive = small, poorly fitted or top-dose-only effect, or effect the other way, or a change in a side signal; the % refers to the signal ratio; also: % is scaled to controls: 0 for no effect and ±100 for the full control effect
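Read-out is the ratio of GFP to DsRed2 object intensity, acquired by 488 nm laser-scanning cytometry on HeLa lamin A-EGFP minigene reporter cells. Compound incubation 48 hrs at 37 °C in Opti-MEM with 2% FBS; DMSO 0.5% final.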
NPSR antag = neuropeptide S receptor (human) antagonism, cAMP | Q6W5P4 | CHO-NPSR cells, cAMP TR-FRET, antagonist mode | Potency, µM (top dose mostly 38.3 µM), for the others: at the top dose activity change, negative = inhibition, actives largely listed as inhibitors | hit rate 1% among 220,000; also: % is scaled to controls: 0 for no effect and ±100 for the full control effect; nearly all actives have a fitted effect of over 50% in size
Target sequence (Q6W5P4 whole entry, looked up): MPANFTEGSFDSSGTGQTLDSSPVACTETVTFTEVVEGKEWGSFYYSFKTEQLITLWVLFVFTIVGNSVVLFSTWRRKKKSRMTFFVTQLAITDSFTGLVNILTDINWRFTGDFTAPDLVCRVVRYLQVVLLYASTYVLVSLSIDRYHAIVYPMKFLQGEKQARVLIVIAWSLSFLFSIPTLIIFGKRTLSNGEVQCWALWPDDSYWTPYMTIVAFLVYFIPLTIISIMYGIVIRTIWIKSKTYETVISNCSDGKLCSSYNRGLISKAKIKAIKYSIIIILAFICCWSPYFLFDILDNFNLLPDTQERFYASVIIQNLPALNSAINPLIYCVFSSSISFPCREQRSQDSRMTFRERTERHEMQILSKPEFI
HTT ATP protect = Huntington cell model cytoprotection by ATP luminescence | PC12 HTT-Q103 induced, cytoprotection, ATP luminescence, 40 h | Potency, µM (titrated, usually from 56.4 µM), for inactives: cytoprotection (ATP increase), usual class: activators | hit rate 0.14% among 230,000 | AID 1471; also: % of control where 0% means no effect; nearly all actives have a fitted effect of over 45% in size
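Compounds were screened for protection of PC12 cells against cell death after tebufenozide induction (100 nM final) of mutant Huntingtin exon 1 (Q103) fused to GFP.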
HttQ103 aggreg = mutant huntingtin aggregation inhibition; PC12 HttQ103-GFP aggregates, Acumen cytometry, 40 h; Potency, µM (series often up to 46.1 µM), for the others: at the highest dose activity change, negative = inhibition, actives largely listed as inhibitors; hit rate 1.1% among 220,000; also: % is scaled to controls: 0 for no effect and ±100 for the full control effect; nearly all actives have a fitted effect of over 60% in size
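Aggregate formation scored by laser-scanning cytometer (488 excitation, 500–530 emission) in lysed PC12 cells expressing Q103-GFP after 100 nM tebufenozide induction; library tested in dose series, with ATPLite reagent added in the multiplex.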
* = called active by the depositor; ? = inconclusive; . = no result given; [ ] = another dose, or the depositor's remark. Unless noted, calls follow the shape of the dose curve; as a rule, active = well fitted curve in the direction sought with a large enough effect; inconclusive = small, poorly fitted or top-dose-only effect, or another doubt; inactive = no such curve, though single readings can be large; an effect the other way counts as inactive or inconclusive. Potency is read from the fitted curve at half-maximal effect.

SMILES	Epigenetic derep	LMNA splice mod	NPSR antag	HTT ATP protect	HttQ103 aggreg
Cc1cc(N2CCN(c3ccccc3)CC2)n2ncnc2n1	9.0%	20.0%[46 µM]	-0.4%	11.9%[10 µM]	-14.0%[9.22 µM]
COc1ccc(N=c2oc3c(OC)cccc3cc2C(=O)NCc2ccco2)cc1OC	12.6µM*	-1.2%	-9.3%[46.1 µM]	-50.1%[10 µM]	?
CCOC(=O)c1cnc(-n2nc(C)cc2C)nc1Nc1ccc(OC)cc1	0.0%	-10.5%	?	12.0%[10 µM]	11.5%
CCN1/C(=C/C=C/C=C/c2sc3ccccc3[n+]2CC)Sc2ccccc21	-1.1%	?	7.94µM*	-98.8%	3.98µM*
O=C(c1ccccc1)N1CCN(Cc2c[nH]c3ccccc23)CC1	0.0%	?	-5.2%[46.1 µM]	17.9%	-30.8%
CCCN(C(=O)c1c(C)oc2ncnc(N3CCOCC3)c12)c1ccc(Cl)c(Cl)c1	0.4%	.	.	.	.
Cc1ccc(-c2csc(N3CCC(NS(=O)(=O)c4ccc5c(c4)OCCO5)CC3)n2)cc1	-1.1%	-9.0%	?	?	6.31µM*
Oc1ccccc1CNc1cnc2ccccc2c1	-1.0%	?	-14.8%[46.1 µM]	13.7%[10 µM]	35.5µM*
Cc1nc2c(-c3ccc(Cl)cc3)c(C)[nH]n2c(=O)c1Cc1ccccc1	-0.2%	.	-42.9%	-123.0%	10µM*
Cc1ccc(NC(=O)Cn2c(-c3ccc4c(c3)OCO4)cn(-c3ccccc3)c2=O)cc1	-1.6%	.	.	.	.
COc1ccc(N2CCN(S(=O)(=O)c3ccc(OC)cc3)CC2)cc1	-2.0%	?	-11.3%[46.1 µM]	17.1%[10 µM]	-7.1%
CCOc1cc(S(=O)(=O)N2CCN(Cc3ccccc3)CC2)ccc1Br	-1.0%	?	-14.6%[46.1 µM]	-0.9%[0.074 µM]	11.2µM*
CCCn1nc(NC(=O)c2cccc(Cl)c2)c2cc3cccc(C)c3nc21	15.8µM*	.	.	.	.
CCN1C(=O)/C(=C/C=C2/Sc3ccccc3N2CCO)SC1=S	0.4%	.	-6.4%	-46.5%	10.1%
COc1ccc(NC(=O)c2cn3c4c(ccc(Cl)c4c2=O)OC(C)C3)cc1OC (configuration not stated)	17.8µM*	-21.1%[46 µM]	.	.	.
O=S(=O)(c1ccc(F)cc1)n1ccc2cccnc21	1.0%	-11.8%	0.4%[46.1 µM]	-0.5%[10 µM]	-2.9%
Cc1ccccc1NC(=O)c1ccc(F)c(S(=O)(=O)N(C)C2CCCCC2)c1	1.3%	?	.	.	.
Cc1cc(C)c(S(=O)(=O)n2ccc3ccccc32)c(C)c1	-4.8%	3.2%	?	-77.5%	10µM*
CCOC(=O)c1ccc(COC(=O)CCc2nc3ccccc3[nH]c2=O)o1	0.0%	16.2%	-5.8%[46.1 µM]	-6.8%[10 µM]	2.82µM*
CCCn1nc2cc(C(=O)NCC34CC5CC(CC(C5)C3)C4)ccc2c1OCC	-1.4%	15.2%	-27.1%[46.1 µM]	-29.4%	31.6µM*
Cc1ccc(-c2cc(C(F)F)n3ncc(C(=O)N4CCCc5ccccc54)c3n2)cc1	0.1%	-2.1%	-12.9%[46.1 µM]	-2.4%[10 µM]	-14.0%
O=C(O)C1CC[C@@](C(=O)O)(c2ccccc2)c2ccccc21 (some centres not stated)	-1.1%	.	.	.	.
O=C1C2C3C=CC(C3)C2C(=O)N1/N=C/c1cc(Br)cc([N+](=O)[O-])c1O (configuration not stated)	0.0%	?	-6.7%[46.1 µM]	-3.8%[10 µM]	12.6µM*
C=CCOC(=O)C1=C(C)NC(SCC(=O)Nc2nccs2)=C(C#N)C1c1cccs1 (configuration not stated)	-1.8%	?	-24.3%[46.1 µM]	-32.0%	12.6µM*
CCN1CCN(c2nc3ccccc3nc2C(C#N)C(=O)OC2CCCCC2)CC1 (configuration not stated)	0.0%	9.3%	?	-32.7%	-0.3%
SMILES	Epigenetic derep	LMNA splice mod	NPSR antag	HTT ATP protect	HttQ103 aggreg
C[n+]1c2n(c3ccccc31)N=C(c1ccc(Br)cc1)CS2	-1.1%	-21.2%	-0.5%[46.1 µM]	-11.9%[10 µM]	31.6µM*
COc1ccc(-c2nc3sc(CCNC(=O)C(=O)Nc4ccccc4C#N)c(C)n3n2)cc1	3.9%	?	.	.	.
CCCC(c1nnnn1C1CCCC1)N1CCN(C(=O)c2ccco2)CC1 (configuration not stated)	2.2%	11.9%	12.6µM*	-26.4%[10 µM]	-6.8%
COc1ccc(/C=C2\SC(=S)N(CC(=O)N3CCN(C)CC3)C2=O)cc1	-0.5%	.	-0.7%	15.6%[10 µM]	-17.3%[9.22 µM]
Cc1ccc(Cl)cc1N1CCN(C(=O)Cn2cnc3sc(C)c(S(=O)(=O)N4CCC(C)CC4)c3c2=O)CC1	3.5%	.	.	.	.
Cc1ccc(CNS(=O)(=O)c2ccc3c(c2)OCCO3)cc1	-1.1%	?	0.8%	.	-1.4%
CCOC(=O)/C(=C/C=C1\Sc2ccccc2N1CC)C(C)=O	?	17.2%	-25.5%	-11.8%[10 µM]	-4.1%
COc1ccc(-c2nc(N)c3ncn([C@H]4O[C@@H](CO)[C@@H](O)[C@@H]4O)c3n2)cc1	.	.	.	4.0%[10 µM]	.

From PubChem
